Test results as given in PubChem BioAssay (NCI).
Compounds without any hit were thinned out: in the full panel of roughly 83,000, 20% have a hit.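 Cell lines were cultured in 96-well plates, exposed to a single compound concentration, and assessed for percent growth 48 hours later.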 The source made the active and inactive calls. Rule for the calls: active = growth percent below 10; inactive = the rest.

Legend:
Experiment in all cases: NCI-60 one-dose screen, 48 h (100 = growth as untreated, 0 = no growth, -100 = all killed)
Conditions in all cases: 10 µM unless noted
NCI-H23 lung = system: NCI-H23 lung
NCI-H226 lung = system: NCI-H226 lung
NCI-H322M lung = system: NCI-H322M lung
HOP-62 NSCLC = system: HOP-62 NSCLC
NCI-H460 lung = system: NCI-H460 lung
NCI-H522 lung = system: NCI-H522 lung
A549/ATCC NSCLC = system: A549/ATCC NSCLC
786-0 renal = system: 786-0 renal
COLO 205 colon = system: COLO 205 colon
DU-145 prostate = system: DU-145 prostate
K-562 leukemia = system: K-562 leukemia
MALME-3M melanoma = system: MALME-3M melanoma
MDA-MB-231 breast = system: MDA-MB-231 breast
RXF 393 renal = system: RXF 393 renal
SF-268 CNS = system: SF-268 CNS
SF-295 CNS = system: SF-295 CNS
SF-539 CNS = system: SF-539 CNS
UACC-257 melanoma = system: UACC-257 melanoma
M14 melanoma = system: M14 melanoma

Measured: growth

O=C(O)c1ccccc1Oc1cc(-c2ccco2)nc(OCCN2CCOCC2)n1
inactive: NCI-H23 lung 106% | NCI-H226 lung 97% | NCI-H322M lung 94.6% | HOP-62 NSCLC 99.9% | NCI-H460 lung 116% | NCI-H522 lung 92.1% | A549/ATCC NSCLC 106% | 786-0 renal 96.5% | COLO 205 colon 103% | DU-145 prostate 113% | K-562 leukemia 107% | MALME-3M melanoma 98.3% | MDA-MB-231 breast 98.8% | RXF 393 renal 115% | SF-268 CNS 114% | SF-295 CNS 102% | SF-539 CNS 108% | UACC-257 melanoma 108% | M14 melanoma 99.1%

CC1(C)CC(=O)c2cc3c(N)c(C(=O)Nc4ccc(Cl)cc4)sc3nc2C1
inactive: NCI-H23 lung 105% | NCI-H226 lung 108% | NCI-H322M lung 114% | HOP-62 NSCLC 108% | NCI-H460 lung 109% | NCI-H522 lung 95.8% | A549/ATCC NSCLC 97.6% | 786-0 renal 98.7% | COLO 205 colon 117% | DU-145 prostate 103% | K-562 leukemia 107% | MALME-3M melanoma 119% | MDA-MB-231 breast 115% | RXF 393 renal 116% | SF-268 CNS 125% | SF-295 CNS 100% | SF-539 CNS 114% | UACC-257 melanoma 91.4% | M14 melanoma 107%

O=C(Nc1ccc(Cl)cc1)c1cc(-c2ccc(Cl)cc2)c2sc(=O)[nH]c2n1
active: NCI-H23 lung 2.31% | NCI-H226 lung 0.841% | NCI-H322M lung 6.21% | HOP-62 NSCLC -19% | NCI-H460 lung -5.14% | NCI-H522 lung -26.3% | A549/ATCC NSCLC 1.59% | 786-0 renal 6.31% | COLO 205 colon -52.1% | K-562 leukemia -12.8% | MALME-3M melanoma -13.8% | MDA-MB-231 breast -30.9% | RXF 393 renal -3.38% | SF-295 CNS -12.5% | SF-539 CNS 7.84% | UACC-257 melanoma -24.9% | M14 melanoma 8.92%
inactive: DU-145 prostate 16.5% | SF-268 CNS 14.1%

CC(=O)Cc1ccccn1
inactive: NCI-H23 lung 104% | NCI-H226 lung 98% | NCI-H322M lung 110% | HOP-62 NSCLC 108% | NCI-H460 lung 105% | NCI-H522 lung 92.5% | A549/ATCC NSCLC 104% | 786-0 renal 101% | COLO 205 colon 133% | DU-145 prostate 107% | K-562 leukemia 100% | MALME-3M melanoma 106% | MDA-MB-231 breast 105% | RXF 393 renal 119% | SF-268 CNS 98.7% | SF-295 CNS 84.1% | SF-539 CNS 99.7% | UACC-257 melanoma 103% | M14 melanoma 102%

Cc1c(C(N)=O)sc2ncn(CC(=O)NN=C3CCCCC3)c(=O)c12
inactive: NCI-H23 lung 111% | NCI-H226 lung 96.7% | NCI-H322M lung 116% | HOP-62 NSCLC 104% | NCI-H460 lung 115% | NCI-H522 lung 83.8% | A549/ATCC NSCLC 111% | 786-0 renal 105% | COLO 205 colon 129% | DU-145 prostate 111% | K-562 leukemia 103% | MALME-3M melanoma 136% | MDA-MB-231 breast 103% | RXF 393 renal 83.5% | SF-268 CNS 108% | SF-295 CNS 98.6% | SF-539 CNS 105% | UACC-257 melanoma 165% | M14 melanoma 105%

COc1ccc(C(=O)O)cc1.[Ag]
active: K-562 leukemia -27.4% | MALME-3M melanoma -51.3%
inactive: NCI-H23 lung 103% | NCI-H226 lung 101% | NCI-H322M lung 102% | HOP-62 NSCLC 113% | NCI-H460 lung 87.1% | NCI-H522 lung 11.8% | A549/ATCC NSCLC 93.4% | 786-0 renal 107% | COLO 205 colon 61.8% | DU-145 prostate 106% | MDA-MB-231 breast 103% | RXF 393 renal 100% | SF-268 CNS 97% | SF-295 CNS 114% | SF-539 CNS 94.9% | UACC-257 melanoma 94.9% | M14 melanoma 106%

Cc1ccccc1NC(=O)c1sc2nc3c(cc2c1N)C(=O)CCC3
active: COLO 205 colon 6.12% | RXF 393 renal -10.4%
inactive: NCI-H23 lung 50.6% | NCI-H226 lung 65.8% | NCI-H322M lung 71.4% | HOP-62 NSCLC 38.2% | NCI-H460 lung 15.3% | NCI-H522 lung 12.5% | A549/ATCC NSCLC 37.6% | 786-0 renal 51.6% | DU-145 prostate 18.3% | K-562 leukemia 22.1% | MALME-3M melanoma 66.5% | MDA-MB-231 breast 61.6% | SF-268 CNS 65.4% | SF-295 CNS 57.2% | SF-539 CNS 27.6% | UACC-257 melanoma 61% | M14 melanoma 41.5%

CCn1c(=O)c(C(=O)NCCCO)c(O)c2ccccc21
active: RXF 393 renal -24.8%
inactive: NCI-H23 lung 110% | NCI-H226 lung 99.1% | NCI-H322M lung 134% | HOP-62 NSCLC 101% | NCI-H460 lung 111% | NCI-H522 lung 101% | A549/ATCC NSCLC 103% | 786-0 renal 106% | COLO 205 colon 110% | DU-145 prostate 122% | K-562 leukemia 89.9% | MALME-3M melanoma 123% | MDA-MB-231 breast 106% | SF-268 CNS 94.3% | SF-295 CNS 110% | SF-539 CNS 96.8% | UACC-257 melanoma 125% | M14 melanoma 124%

O=C(CSc1nnc(Cc2ccccc2Nc2c(Cl)cccc2Cl)n1-c1ccccc1)N1N=C(c2ccc3ccccc3c2)CC1c1ccc(Cl)cc1 (centres undefined)
inactive: NCI-H23 lung 96.2% | NCI-H226 lung 98.8% | NCI-H322M lung 90.7% | HOP-62 NSCLC 92.7% | NCI-H460 lung 106% | NCI-H522 lung 66.1% | A549/ATCC NSCLC 96.3% | 786-0 renal 95.9% | COLO 205 colon 102% | DU-145 prostate 94.3% | K-562 leukemia 101% | MALME-3M melanoma 95.4% | MDA-MB-231 breast 104% | RXF 393 renal 124% | SF-268 CNS 89.1% | SF-295 CNS 100% | SF-539 CNS 106% | UACC-257 melanoma 117% | M14 melanoma 98.4%

COc1cc(C2CC(c3ccc(Cl)cc3)=NN2C=O)ccc1Oc1ccnc2cc(Cl)ccc12 (centres undefined)
inactive: NCI-H23 lung 65.2% | NCI-H226 lung 51.4% | NCI-H322M lung 88.2% | HOP-62 NSCLC 53.1% | NCI-H460 lung 65.2% | NCI-H522 lung 47.2% | A549/ATCC NSCLC 59.1% | 786-0 renal 78.6% | COLO 205 colon 94.5% | DU-145 prostate 85.7% | K-562 leukemia 72.5% | MALME-3M melanoma 64% | MDA-MB-231 breast 56.9% | RXF 393 renal 64.2% | SF-268 CNS 68.6% | SF-295 CNS 66.2% | SF-539 CNS 66.2% | UACC-257 melanoma 66.8% | M14 melanoma 92.4%

COc1cc(-c2nn(C(=O)NCCN3CCN(C)CC3)cc2-c2ccncc2)ccc1Cl
inactive: NCI-H23 lung 90.5% | NCI-H226 lung 27.1% | NCI-H322M lung 106% | HOP-62 NSCLC 41.6% | NCI-H460 lung 93.5% | NCI-H522 lung 75.3% | A549/ATCC NSCLC 57% | 786-0 renal 59.3% | COLO 205 colon 50.9% | DU-145 prostate 87.2% | K-562 leukemia 83.9% | MALME-3M melanoma 77.8% | MDA-MB-231 breast 70.5% | RXF 393 renal 42.3% | SF-268 CNS 46.2% | SF-295 CNS 88.2% | SF-539 CNS 63.6% | UACC-257 melanoma 86.2% | M14 melanoma 68.9%

COc1ccc(C(=O)C(CN(C)C)c2ccc(OC)cc2)cc1 (centres undefined)
active: NCI-H522 lung -27.1% | DU-145 prostate 7.55%
inactive: NCI-H23 lung 89.8% | NCI-H226 lung 84.2% | NCI-H322M lung 93.2% | HOP-62 NSCLC 96% | NCI-H460 lung 86.3% | A549/ATCC NSCLC 86.3% | 786-0 renal 28.6% | COLO 205 colon 57.4% | K-562 leukemia 16.3% | MALME-3M melanoma 84.9% | MDA-MB-231 breast 59.4% | RXF 393 renal 55.8% | SF-268 CNS 60.2% | SF-295 CNS 101% | SF-539 CNS 78.8% | UACC-257 melanoma 45.3% | M14 melanoma 60.6%

Cc1nc(N)nc2c1CCC(Nc1ccccc1)S2 (centres undefined)
inactive: NCI-H23 lung 104% | NCI-H226 lung 99.1% | NCI-H322M lung 101% | HOP-62 NSCLC 112% | NCI-H460 lung 109% | NCI-H522 lung 91% | A549/ATCC NSCLC 97.6% | 786-0 renal 103% | COLO 205 colon 107% | DU-145 prostate 106% | K-562 leukemia 93.4% | MALME-3M melanoma 96.3% | MDA-MB-231 breast 106% | RXF 393 renal 107% | SF-268 CNS 94.7% | SF-295 CNS 104% | SF-539 CNS 96.7% | UACC-257 melanoma 101% | M14 melanoma 108%

O=C(Nc1ccncc1)C(=O)c1cn(S(=O)(=O)c2cccc(Cl)c2F)c2ccccc12
inactive: NCI-H23 lung 63.7% | NCI-H226 lung 75% | NCI-H322M lung 96.7% | HOP-62 NSCLC 89.6% | NCI-H460 lung 90% | NCI-H522 lung 35.2% | A549/ATCC NSCLC 82.8% | 786-0 renal 77.3% | COLO 205 colon 106% | DU-145 prostate 96.9% | K-562 leukemia 23.9% | MALME-3M melanoma 53.7% | MDA-MB-231 breast 78.2% | RXF 393 renal 92.5% | SF-268 CNS 80.6% | SF-295 CNS 67.9% | SF-539 CNS 83.2% | UACC-257 melanoma 89.6% | M14 melanoma 59.2%

c1ccc(-c2ccc(-c3ccccc3)[nH]2)cc1
inactive: NCI-H23 lung 86.5% | NCI-H226 lung 86.5% | NCI-H322M lung 95.6% | HOP-62 NSCLC 105% | NCI-H460 lung 103% | NCI-H522 lung 85.7% | A549/ATCC NSCLC 88.7% | 786-0 renal 96.6% | COLO 205 colon 127% | DU-145 prostate 102% | K-562 leukemia 81.1% | MALME-3M melanoma 96.4% | MDA-MB-231 breast 89.5% | RXF 393 renal 102% | SF-268 CNS 98.6% | SF-295 CNS 109% | SF-539 CNS 93.9% | UACC-257 melanoma 101% | M14 melanoma 110%

CCN1C(=O)C(C)C=C(C)C=C1C (centres undefined)
inactive: NCI-H23 lung 102% | NCI-H226 lung 102% | NCI-H322M lung 108% | HOP-62 NSCLC 105% | NCI-H460 lung 113% | NCI-H522 lung 84.5% | A549/ATCC NSCLC 105% | 786-0 renal 115% | COLO 205 colon 104% | DU-145 prostate 90.7% | K-562 leukemia 95.3% | MALME-3M melanoma 104% | MDA-MB-231 breast 112% | RXF 393 renal 106% | SF-268 CNS 103% | SF-295 CNS 59.8% | SF-539 CNS 112% | UACC-257 melanoma 107% | M14 melanoma 120%
